The OligoGym collection

biological target: C15orf54; test: pooled miR-30 sensor sort-seq; sequence = guide strand; conditions: shRNA
Also: reference of the scale not given here.

| Sequence | sensor-assay potency score (higher = more potent) |
| --- | --- |
| TTCACCTTCTTGAAGAACCTGC | 0.924 |
| TATACTTATTCTCACATCCTTT | -0.462 |
| TTCAGTTTGTGACTTTTGCTGG | 0.098 |
| TTCTGTAGGCACTACATTCTGG | -0.0345 |
| TTGAAAGGGACATCTGTTGGAT | 0.0555 |
| TATTTGAACATATAAGATGTTA | -0.68 |
| TTATTTGAAAGGGACATCTGTT | -0.498 |
| TTAAGCAATGAGCTCAATCTAG | -0.475 |
| TAGTATAATAAAGTTATGCTAC | -0.835 |
| TTCAAGATCAAACTAGGCCATG | -1.17 |

biological target: C15orf58; test: as above; conditions: shRNA

| Sequence | sensor-assay potency score (higher = more potent) |
| --- | --- |
| ATCTTGTTGAAGTTGAACTGTA | -0.903 |
| TGCCTGTACGTCTTCTGCCTGG | -0.932 |
| TCTTCTTGCAGCAGAGTCCCAG | -0.775 |
| AACATTGAAAGCTTCACCGTCC | 0.994 |
| TGTCAGGCTGCTGAAGTCCTGG | -0.843 |
| TCTTGTTGAAGTTGAACTGTAC | 0.172 |
| TTTGGGTCTGTAGCTCCCGTAG | -1.43 |
| TTATCAAGGACTCCAAGTCAGG | -1.43 |
| ATTGAAAGCTTCACCGTCCTTT | 0.575 |
| TGAAGTTGAACTGTACAGGGTC | 0.667 |
| TTGAAGTTGAACTGTACAGGGT | 0.153 |

biological target: C16orf55; test: as above; conditions: shRNA

| Sequence | sensor-assay potency score (higher = more potent) |
| --- | --- |
| TCTCCTTAGATTTTGGAACTGA | -0.0429 |
| TTCTCCATCAACTTCTCCTTAG | -0.561 |
| TTATAGGCGTCTGCTGTACTGG | -0.778 |
| TAGGCGTCTGCTGTACTGGGGT | 0.489 |
| TAGATTTTGGAACTGAATAGGT | -0.346 |
| TTTTGGAACTGAATAGGTGGAT | -0.336 |
| TGGACTTTTGCTTTACATCAGG | -1.63 |
| TTCTCTGCTGGTCACTCCCGCT | -1.51 |
| TTTGGAACTGAATAGGTGGATC | -0.304 |
| TTAGATTTTGGAACTGAATAGG | -0.116 |
| TTACATCAGGTTTCTCTTCCAG | 0.199 |
| TTCCTGGGAATGCTTCTCCATC | -1.49 |

biological target: C17orf103; test: as above; conditions: shRNA

| Sequence | sensor-assay potency score (higher = more potent) |
| --- | --- |
| TCTCCTTGACGTACTTCTGGAT | -0.358 |
| ATCTGGGACCTCGGTGTGCTGC | -1.85 |
| TAGGCATCTGGGACCTCGGTGT | -0.272 |
| TAACTCTGAGTCTGTTCCCAGT | -0.884 |
| TCATGACATCCGTTGAGCCGGA | -0.377 |
| TACTTCTGGATGTACCAGCAGG | -1.01 |
| TTCTCCTTGACGTACTTCTGGA | -0.93 |
